Source: PubChem (National Center for Advancing Translational Sciences (NCATS))
This is a sample that favours compounds with a hit; in the whole collection about 3.1% have one here.
uPA surface inh – cell surface uPA generation inhibition. Potency, µM (series often up to 38.3 µM), without a hit: top-dose activity change, negative = inhibition, usual class: inhibitors. cell surface uPA generation assay, qHTS. AID 540303. 330,000 tested, 0.31% active; active = well fitted inhibition curve with a large enough effect; inconclusive = small, poorly fitted or top-dose-only effect; inactive = no such curve, though single readings can be large or run the other way; tested in mouse RAW 264.7 cells; note: potency is the fitted concentration of half-maximal effect; % is set by controls: 0 for no effect and ±100 for the full control effect; nearly all actives have a fitted effect of over 55% in size
PTAP TSG101 blk – blocks PTAP/TSG101 interaction to inhibit HIV-1 budding; Q99816; Fluorescence polarization, FITC-PTAP peptide / Tsg101 binding; Potency, µM (highest dose often 115 µM), inactives show top-dose activity change, negative = inhibition, most hits filed as inhibitors; 340,000 tested, under 10 active; AID 493005; active = well fitted inhibition curve with a large enough effect in the main read-out, with a control signal flat, not every such curve was filed as active; inconclusive = small, poorly fitted or top-dose-only effect, or effect the other way, or a change in a side signal; inactive = no such curve, though single readings can be large or run the other way; note: potency is the fitted concentration of half-maximal effect; % of control where 0% means no effect
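FP read-out: FITC-PTAP peptide, 50 nM final, binding Tsg101 binding domain, 10 uM final; 20 min, r.t.; 10 mM HEPES pH 7.5, 0.15 M NaCl, 0.01% Tween 20, 3 mM EDTA, 0.1 mM TCEP.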
TSHR antagonist – blocks TSH signaling through the human TSH receptor; P16473; TSHR-expressing cells, TSH-stimulated cAMP HTRF, 2 h; hits give low values; activity change, negative = inhibition, % at 11.5 µM; 330,000 tested, 0.2% active; AID 504810;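 active = activity change below a set negative limit, meaning inhibition stronger than a set level, cut at about -70% in these data; inconclusive = activity change between two set negative limits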; note: % is set by controls: 0 for no effect and ±100 for the full control effect
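TSHR-expressing cells were treated with compounds, then stimulated with TSH at EC80 (4nM final) for 2 hours at 37 deg C. Cellular cAMP was measured by HTRF competition between lysate cAMP and cAMP-d2 for a cryptate-labelled anti-cAMP antibody.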
VDR inhibitor – inhibitors of human vitamin D receptor. AID 504847. P11473. VDR-SRC2-3 peptide fluorescence polarization, 2 h. 400,000 tested, 0.93% active. Potency, µM, inactives show max response, negative = inhibition, hits mostly inhibitors; note: potency is the fitted concentration of half-maximal effect; % is set by controls: 0 for no effect and ±100 for the full control effect
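FP read-out; VDR + SRC2-3 coactivator peptide; 23 nl compound by pintool; 2 h RT incubation; reagents held at 4 deg C, protected from light.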
PLK1 PBD block – inhibitors of human PLK1 polo-box domain binding; P53350; Plk1 PBD binding of FITC phosphopeptide, fluorescence polarization; Potency, µM, without a hit: max response, negative = inhibition, hits mostly inhibitors; 360,000 tested, 2.8% active; AID 720504; note: potency is the fitted concentration of half-maximal effect; series mostly up to about 57 µM; % is set by controls: 0 for no effect and ±100 for the full control effect; nearly all actives have a fitted effect of over 65% in size
Target sequence (P53350 whole entry, looked up, the tested form may be a part): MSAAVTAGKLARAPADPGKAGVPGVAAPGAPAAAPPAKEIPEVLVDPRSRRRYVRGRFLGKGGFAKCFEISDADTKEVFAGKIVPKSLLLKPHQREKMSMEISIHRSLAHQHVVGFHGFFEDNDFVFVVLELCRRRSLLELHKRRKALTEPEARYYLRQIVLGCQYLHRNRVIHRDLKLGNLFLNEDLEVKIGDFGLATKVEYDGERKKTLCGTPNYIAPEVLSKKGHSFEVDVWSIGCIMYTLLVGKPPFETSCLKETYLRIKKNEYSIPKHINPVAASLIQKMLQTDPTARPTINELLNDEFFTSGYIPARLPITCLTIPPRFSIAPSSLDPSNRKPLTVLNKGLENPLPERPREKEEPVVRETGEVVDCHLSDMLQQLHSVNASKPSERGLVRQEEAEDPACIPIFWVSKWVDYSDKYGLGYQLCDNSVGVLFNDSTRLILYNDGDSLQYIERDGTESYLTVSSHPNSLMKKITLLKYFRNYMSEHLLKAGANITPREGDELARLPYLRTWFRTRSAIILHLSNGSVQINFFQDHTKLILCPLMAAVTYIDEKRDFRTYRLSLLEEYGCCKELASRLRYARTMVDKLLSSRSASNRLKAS
The depositor's hits bear a star. Unless noted, calls come from the whole dose curve; as a rule, active = well fitted curve in the direction sought with a large enough effect; inconclusive = small, poorly fitted or top-dose-only effect, or another doubt; inactive = no such curve, though single readings can be large; an effect the other way counts as inactive or inconclusive.

For COc1ccc(C(=O)/C=C/c2cccc(OCc3ccccc3)c2)cc1CSCC(=O)O the results were uPA surface inh inconclusive, PTAP TSG101 blk -9%, TSHR antagonist -28, VDR inhibitor 13µM* and PLK1 PBD block 21µM*.
COc1ccc(NC(=O)c2cccc(C(=O)Nc3ccc(OC)cc3)n2)cc1 was read as TSHR antagonist 0.
`CCCc1c(OCC(O)COc2ccc3c(=O)cc(C(=O)O)oc3c2CCC)ccc(C(C)=O)c1O` (stereo not drawn) gave VDR inhibitor 45µM*.
O=C(CSc1nnnn1-c1cccc2c1CCCC2)N1CCCC1 was read as uPA surface inh -1%, PTAP TSG101 blk -2%, TSHR antagonist 25, VDR inhibitor -18% and PLK1 PBD block 4.7µM*.
Screening CC(C)=CC1C(CO)C1(C)C (stereo not drawn) returned VDR inhibitor 5%.
Screening Cn1c(=O)c2c(nc(SCC(=O)Nc3ccc(F)c(F)c3)n2Cc2ccccc2F)n(C)c1=O returned VDR inhibitor 8%.
For CC1(C)CC(=O)C2=C(C1)Nc1ccccc1N(C(=O)C1CC1)C2c1ccco1 (stereo not drawn) the results were uPA surface inh 9%, PTAP TSG101 blk -8%, TSHR antagonist 12, VDR inhibitor -23% and PLK1 PBD block 9.5µM*.
`Cc1ccc(S(=O)(=O)N2[C@H](CC(=O)OCc3ccccc3)OC[C@@H]2C)cc1` gave PLK1 PBD block -4%.
Screening COCCCNC(=O)c1cc2cc3cc(OC)ccc3nc2o1 returned uPA surface inh 3%, PTAP TSG101 blk -2%, TSHR antagonist -7, VDR inhibitor -22% and PLK1 PBD block 21µM*.
For COc1cc(/C=C(\C#N)c2nc3ccccc3s2)cc([N+](=O)[O-])c1O the results were uPA surface inh 6%, PTAP TSG101 blk -12%, TSHR antagonist -71*, VDR inhibitor -17% and PLK1 PBD block 21µM*.
Cc1ccc(NC(=O)CSc2nnc3nc(C)cc(C)n23)cc1 was read as VDR inhibitor -2%.
For Cc1ccc(NC(=O)Cn2c(=O)n(CCCCCC(=O)NCc3ccc(F)cc3)c(=O)c3sccc32)cc1C the results were VDR inhibitor 81%.
N#CCC(=O)NN was read as VDR inhibitor 5%.
Screening COC(=O)c1ccccc1CSc1nsc(/C=C/N(C)C)c1C#N returned uPA surface inh -2%, PTAP TSG101 blk -12%, TSHR antagonist -8, VDR inhibitor inconclusive and PLK1 PBD block 9.5µM*.
Screening CCCCCNC(=O)c1ccc2c(=O)[nH]c3c(C(=O)NCC4CCCO4)sc(=S)n3c2c1 (stereo not drawn) returned uPA surface inh 1%, PTAP TSG101 blk -10%, TSHR antagonist -29, VDR inhibitor -8% and PLK1 PBD block 27µM*.
Cc1cc(NC(=O)CSc2nnc(C3COc4ccccc4O3)n2N)no1 (stereo not drawn) was read as uPA surface inh 0%, PTAP TSG101 blk -3%, TSHR antagonist 2, VDR inhibitor inconclusive and PLK1 PBD block 7.5µM*.
For COc1cc(C(=O)N(CCCN(C)C)c2nc3c(OC)cccc3s2)cc(OC)c1OC the results were VDR inhibitor 0%.
Oc1ccc2ccccc2c1CN1CCOCC1 was read as uPA surface inh 3%, PTAP TSG101 blk -8%, TSHR antagonist -15, VDR inhibitor inconclusive and PLK1 PBD block 27µM*.
For O=C(CN1C(=O)c2ccccc2C1=O)NCc1ccccn1 the results were uPA surface inh -1%, PTAP TSG101 blk -9%, TSHR antagonist -6, VDR inhibitor -3% and PLK1 PBD block -8%.
CCOc1ccc(CCNC(=O)c2cccc(-n3c(C)nc4cccnc43)c2C)cc1 was read as VDR inhibitor 9%.
`COc1ccc(CC(=O)Nc2cccc(-c3nnc(-c4cccc(C)c4)o3)c2)cc1OC` gave uPA surface inh 1%, PTAP TSG101 blk 1%, TSHR antagonist -92*, VDR inhibitor 1% and PLK1 PBD block -2%.
Screening C=CCn1c(SCCN2CCOCC2)nc2c1c(=O)[nH]c(=O)n2C returned uPA surface inh -2%, PTAP TSG101 blk -3%, TSHR antagonist 13, VDR inhibitor -5% and PLK1 PBD block -14%.
CC(=O)N1c2ccc(S(=O)(=O)NCCC(=O)Nc3ccc(OC(F)(F)F)cc3)cc2CC1C (stereo not drawn) was read as uPA surface inh -4%, PTAP TSG101 blk 1%, TSHR antagonist -3, VDR inhibitor inconclusive and PLK1 PBD block 6.7µM*.
Screening COc1ccc(C2CC(=O)N3CN(C4CCCCC4)CSC3=C2C#N)cc1 (stereo not drawn) returned VDR inhibitor 45µM*.
CCN(C(=O)Cn1cnc2onc(-c3ccc(F)cc3)c2c1=O)c1ccc(OC)cc1 was read as VDR inhibitor 5%.
For COc1ccc(CC(=O)Nc2cc(Cl)ccc2C(=O)O)cc1 the results were uPA surface inh -18%, PTAP TSG101 blk -5%, TSHR antagonist -9, VDR inhibitor -7% and PLK1 PBD block -1%.
For COc1[nH]c(/N=C/c2ccccc2)c(C#N)c1C#N the results were uPA surface inh 1%, PTAP TSG101 blk -7%, TSHR antagonist 11, VDR inhibitor -11% and PLK1 PBD block 21µM*.
Screening Cc1ccc(NC(=O)CCc2c(C)nn(-c3ccc(N4CCOCC4)nn3)c2C)cc1 returned uPA surface inh -5%, PTAP TSG101 blk -10%, TSHR antagonist -4, VDR inhibitor -6% and PLK1 PBD block -14%.
CCOc1ccccc1NC(=O)C(CC(C)C)NS(=O)(=O)c1ccc2c(c1)oc(=O)n2C (stereo not drawn) was read as VDR inhibitor 11%.
C[C@@H](NC(=O)c1ncn(C)c1C(=O)N[C@H](C)c1ccccc1)c1ccccc1 was read as uPA surface inh 1%, PTAP TSG101 blk 3%, TSHR antagonist 10, VDR inhibitor -11% and PLK1 PBD block 1%.
`COc1ccc(-n2nc(C(=O)NCC(=O)NCCCN3CCN(C)CC3)c3ccccc3c2=O)cc1` gave uPA surface inh 6%, PTAP TSG101 blk -1%, TSHR antagonist -100*, VDR inhibitor -4% and PLK1 PBD block 3%.
